In PubChem BioAssay AID434936 (National Center for Advancing Translational Sciences (NCATS), 2010):
Several values for one entry are separate records, joined by “and”; a condition that tells them apart may be missing. Identical values can stand only once. Inconclusive results are not listed. Activity calls are given as the source filed them. Calls follow the shape of the dose curve; as a rule, active = well fitted curve in either direction with a large enough effect; inconclusive = small, poorly fitted or top-dose-only effect; inactive = flat fitted curve, though single readings scatter.

Target: Neuropeptide S receptor (Homo sapiens) (UniProt Q6W5P4)
Sequence (Q6W5P4 whole entry, looked up): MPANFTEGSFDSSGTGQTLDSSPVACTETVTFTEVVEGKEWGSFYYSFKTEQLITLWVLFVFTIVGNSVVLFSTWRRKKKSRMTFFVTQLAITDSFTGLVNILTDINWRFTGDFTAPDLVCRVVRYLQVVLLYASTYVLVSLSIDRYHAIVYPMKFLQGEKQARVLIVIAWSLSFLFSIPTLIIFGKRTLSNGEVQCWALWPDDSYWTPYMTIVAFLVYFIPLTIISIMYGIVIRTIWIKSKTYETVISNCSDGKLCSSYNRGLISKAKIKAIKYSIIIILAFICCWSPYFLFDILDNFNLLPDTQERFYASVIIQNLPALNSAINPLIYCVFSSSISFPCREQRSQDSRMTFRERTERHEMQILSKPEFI
Assay: Confirmation Concentration-Response Assay for Antagonists of the Neuropeptide S Receptor: Robust Characterization of cAMP Signal Transduction
Details: CHO-NPSR cells, NPS-stimulated cAMP TR-FRET; series mostly up to 50.7 µM; activity, negative = inhibition: at the top concentration
Source text: NIH Chemical Genomics Center [NCGC] NIH Molecular Libraries Probe Production centers Network [MLPCN] MLPCN Grant: X01-DA026210-01 Assay Submitter (PI): Heilig, Markus Alexander NCGC Assay Overview: Neuropeptide S receptor (NPSR), previously known as GPR154, is a recently de-orphanized G protein coupled receptor. Its endogenous ligand is the 20 amino acids peptide Neuropeptide S (NPS). […] NPS and its receptor are found in various tissues. Specifically they are highly expressed in brain areas that have been implicated in modulation of arousal, stress and anxiety. Central administration of NPS in mice produces an unusual profile of activity by inducing wakefulness and arousal, while at the same time suppressing anxiety. Therefore, NPSR may represent a novel drug target for the treatment of sleep and anxiety disorders. To identify NPSR antagonists, we developed a cell-based cAMP assay. NPS can stimulate the production of cAMP in Chinese hamster ovary cells stably expressing NPS receptor. This change in intracellular cAMP level can be detected by a homogeneous LANCE cAMP assay based on the TR-FRET (time resolved fluorescence resonance energy transfer) between a europium-labeled cAMP tracer complex and a cAMP-specific antibody labeled with Alexa Fluor 647. The europium-labeled cAMP tracer complex is formed by the tight interaction between Biotin-cAMP (b-cAMP) and streptavidin labeled with Europium-W8044 chelate (Eu-SA). Light pulse at 320 nm excites the europium of the cAMP tracer and the energy emitted is transferred to the Alexa molecule bound to the cAMP antibody, generating a TR-FRET signal at 665 nm. Residual energy from the europium will produce a light at 620 nm. The native unlabeled cAMP from cell lysates competes with the europium-cAMP tracer for antibody binding and reversely reduces the emission signal of Alexa by interrupting FRET between the two labeled molecules. Both emission signals from the FRET donor (620 nm) and the acceptor (665 nm) can be detected by a plate reader in the TRF mode. Expression of result in fluorescence ratio (665 nm/620 nm) helps to normalize differences due to cell density and reagent dispensing. This assay was successfully optimized to a 1536-well plate format. Select compounds from the primary screen (AID 1461) were chosen for confirmation based on potency, efficacy, SAR, and activity across other assays in PubChem and at NCGC. Other compounds are analogs of active compounds from the primary screen. This particular assay uses a high density of sampling across concentration-response space to establish more confidence estimates of potency.
NCGC Assay Protocol Summary: A Chinese hamster ovary (CHO) cell line stably expressing the NPS receptor (CHO-NPSR) was obtained from Dr. Heilig lab at NIAAA and maintained in F-12 Kaighn's media (Invitrogen, Carlsbad, CA, 21127) supplemented with 10 % FBS, 100 units/ml penicillin, 100 ug/ml streptomycin and 250 ug/ml geneticin at 37C, 5% CO2 in a humidified atmosphere. Before the assay, aliquots of cells were frozen and stored at -135C. The assay was performed in 1536-well format. Data are reported for both the ratio of the two emission wavelengths, and also for the component 'donor' channel, Em2=620. […] IC50 values were determined from concentration-response data modeled with the standard Hill equation. NPS 1536-well assay protocol: (1) Fresh or frozen CHO-NPSR cells were suspended in F-12 Kaighn's media supplemented with 10 % FBS, 100 units/ml penicillin and 100 ug/ml streptomycin. Cells were plated at 4 ul/well (1200 cells) to white, tissue culture treated 1536-well plates, and then cultured at 37C, 5 % CO2 for 16 to 30 hours. (2) Add 23 nl/well of compound in DMSO solution. The final titration for each compound was between 0.6 nM and 46 uM. […]

SMILES	Potency	activity, negative = inhibition
COc1cccc(C2c3c(ncn(-c4ccccc4SC)c3=N)Oc3ccc4ccccc4c32)c1 (stereo not given)	4.87 µM (active)	–
COc1cccc(C2c3c(ncn(Cc4cccs4)c3=N)Oc3ccc4ccccc4c32)c1 (stereo not given)	12.2 µM (active)	–
CCOC(=O)CC(=O)Nc1ncnc2c1C(c1ccccc1)c1c(ccc3ccccc13)O2 (stereo not given)	3.07 µM (active)	–
COc1cccc(C2c3c(ncn(-c4ccc(C(C)(C)C)cc4)c3=N)Oc3ccc4ccccc4c32)c1 (stereo not given)	12.2 µM (active)	–
COc1cccc(C2c3c(ncn(-c4ccc(Br)cc4)c3=N)Oc3ccc4ccccc4c32)c1 (stereo not given)	12.2 µM (active)	–
COc1cccc(C2c3c(ncn(CCCN4CCOCC4)c3=N)Oc3ccc4ccccc4c32)c1 (stereo not given)	4.87 µM (active)	–
COc1cccc(C2c3c(ncn(-c4ccccc4)c3=N)Oc3ccc4ccccc4c32)c1OC (stereo not given)	4.34 µM (active)	–
CCOC(=O)c1ccc(-n2cnc3c(c2=N)C(c2cccc(OC)c2)c2c(ccc4ccccc24)O3)cc1 (stereo not given)	10.9 µM (active)	–
COc1ccc(C2c3c(ncn(CCCc4ccccc4)c3=N)Oc3ccc4ccccc4c32)cc1OC (stereo not given)	27.4 µM (active)	–
N=c1c2c(ncn1-c1ccccc1)Oc1ccc3ccccc3c1C2c1ccc2c(c1)OCO2 (stereo not given)	3.07 µM (active)	–
COc1cccc(C2c3c(ncn(-c4ccccc4OC)c3=N)Oc3ccc4ccccc4c32)c1 (stereo not given)	4.34 µM (active)	–
COc1cccc(C2C(C#N)=C(NC(=O)CCc3ccccc3)Oc3ccc4ccccc4c32)c1 (stereo not given)	–	1.79% (inactive)
Cc1nc2ccccn2c1C(O)(c1ccccc1)c1ccccc1	–	12.1% (inactive)
COc1cccc(C2c3c(ncn(-c4cccc(C#N)c4)c3=N)Oc3ccc4ccccc4c32)c1 (stereo not given)	13.7 µM (active)	–
COc1cccc(C2c3c(ncn(-c4ccc(NC(C)=O)cc4)c3=N)Oc3ccc4ccccc4c32)c1 (stereo not given)	12.2 µM (active)	–
COc1ccc(C2c3c(nc(Cc4ccccc4)[nH]c3=O)Oc3ccc4ccccc4c32)cc1OC (stereo not given)	–	5.64% (inactive)
COc1cccc(C2c3c(ncn(-c4ccccc4Br)c3=N)Oc3ccc4ccccc4c32)c1 (stereo not given)	9.72 µM (active)	–
COc1cccc(C2c3c(ncn(-c4ccccc4-c4ccccc4)c3=N)Oc3ccc4ccccc4c32)c1 (stereo not given)	15.4 µM (active)	–
COc1cccc(C2c3c(ncn(-c4cccc(Cl)c4)c3=N)Oc3ccc4ccccc4c32)c1 (stereo not given)	8.67 µM (active)	–
CCOc1ccc(C2c3c(ncn(-c4ccccc4)c3=N)Oc3ccc4ccccc4c32)cc1OCC (stereo not given)	3.45 µM (active)	–

SMILES	Potency	activity, negative = inhibition
N=c1c2c(ccn1CCCc1ccccc1)Oc1ccc3ccccc3c1C2c1ccccc1 (stereo not given)	2.74 µM (active)	–
COc1cccc(C2c3c(ncn(-c4cccc(F)c4)c3=N)Oc3ccc4ccccc4c32)c1 (stereo not given)	3.87 µM (active)	–
Nc1ncnc2c1C(c1ccccc1)c1c(ccc3ccccc13)O2 (stereo not given)	6.88 µM (active)	–
COc1cccc(C2c3c(ncn(-c4ccccc4C(C)(C)C)c3=N)Oc3ccc4ccccc4c32)c1 (stereo not given)	12.2 µM (active)	–
COc1cccc(C2c3c(ncn(-c4ccc(-c5ccccc5)cc4)c3=N)Oc3ccc4ccccc4c32)c1 (stereo not given)	–	-2.59% (inactive)
COc1cccc(C2c3c(ncn(-c4ccc5c(c4)OCO5)c3=N)Oc3ccc4ccccc4c32)c1 (stereo not given)	4.34 µM (active)	–
COc1ccc(C2c3c(ncn(Cc4ccccc4)c3=N)Oc3ccc4ccccc4c32)cc1OC (stereo not given)	13.7 µM (active)	–
COc1ccccc1C1c2c(ncn(-c3ccccc3)c2=N)Oc2ccc3ccccc3c21 (stereo not given)	4.34 µM (active)	–
N=c1c2c(ncn1-c1ccccc1)Oc1ccc3ccccc3c1C2c1ccc2c(c1)CCO2 (stereo not given)	2.18 µM (active)	–
O=C(CCc1ccccc1)Nc1ncnc2c1C(c1ccccc1)c1c(ccc3ccccc13)O2 (stereo not given)	4.34 µM (active)	–
COc1cccc(C2c3c(ncn(-c4ccccc4)c3=N)Oc3ccc4ccccc4c32)c1 (stereo not given)	8.67 µM (active) and 1.54 µM (active)	–
COc1ccc(C2c3c(nc(CCCc4ccccc4)[nH]c3=O)Oc3ccc4ccccc4c32)cc1OC (stereo not given)	–	12.4% (inactive)
COc1cccc(C2c3c(ncn(-c4ccccn4)c3=N)Oc3ccc4ccccc4c32)c1 (stereo not given)	17.3 µM (active)	–
COc1ccc2c(c1)Oc1ncn(CCN3CCOCC3)c(=N)c1C2c1ccc(OC)c(OC)c1 (stereo not given)	13.7 µM (active)	–
CCC(C)(CCN1CCOCC1)N(Cc1cc2ccccc2n(C)c1=O)C(=O)C1CCCCC1 (stereo not given)	0.0546 µM (active)	–
COc1cccc(C2c3c(ncn(-c4ccncc4)c3=N)Oc3ccc4ccccc4c32)c1 (stereo not given)	13.7 µM (active)	–
COc1ccc(C2c3c(ncn(CCN4CCOCC4)c3=N)Oc3ccc4ccccc4c32)cc1OC (stereo not given)	2.74 µM (active)	–
Cc1c(C(O)(c2ccccc2)c2ccccc2)[n+]2ccccc2n1C	–	1.1% (inactive)
O=C(c1ccccc1)N(C(=O)c1ccccc1)c1ncnc2c1C(c1ccccc1)c1c(ccc3ccccc13)O2 (stereo not given)	1.54 µM (active)	–
Cc1nc2ccccn2c1P(=O)(c1ccccc1)c1ccccc1	–	10.3% (inactive)
